According to article PMC4336329 (PLoS ONE, 2015):
In all, about 310,000 compounds went through this assay and about 14,000 (4.5%) showed an effect of 50% or more. Effects have a minus sign here. Shown is part of a subset that was picked to be rich in strong results.

biological target: human ether-à-go-go-related gene (hERG) potassium channel (human, UniProt Q12809); experiment: primary screen, population patch clamp on CHO cells stably expressing hERG; higher = less effect of the substance
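Also: peak tail current of the secondary pulse compared with the same well before compound.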

human ether-à-go-go-related gene (hERG) potassium channel, sequence (Q12809 whole entry, looked up): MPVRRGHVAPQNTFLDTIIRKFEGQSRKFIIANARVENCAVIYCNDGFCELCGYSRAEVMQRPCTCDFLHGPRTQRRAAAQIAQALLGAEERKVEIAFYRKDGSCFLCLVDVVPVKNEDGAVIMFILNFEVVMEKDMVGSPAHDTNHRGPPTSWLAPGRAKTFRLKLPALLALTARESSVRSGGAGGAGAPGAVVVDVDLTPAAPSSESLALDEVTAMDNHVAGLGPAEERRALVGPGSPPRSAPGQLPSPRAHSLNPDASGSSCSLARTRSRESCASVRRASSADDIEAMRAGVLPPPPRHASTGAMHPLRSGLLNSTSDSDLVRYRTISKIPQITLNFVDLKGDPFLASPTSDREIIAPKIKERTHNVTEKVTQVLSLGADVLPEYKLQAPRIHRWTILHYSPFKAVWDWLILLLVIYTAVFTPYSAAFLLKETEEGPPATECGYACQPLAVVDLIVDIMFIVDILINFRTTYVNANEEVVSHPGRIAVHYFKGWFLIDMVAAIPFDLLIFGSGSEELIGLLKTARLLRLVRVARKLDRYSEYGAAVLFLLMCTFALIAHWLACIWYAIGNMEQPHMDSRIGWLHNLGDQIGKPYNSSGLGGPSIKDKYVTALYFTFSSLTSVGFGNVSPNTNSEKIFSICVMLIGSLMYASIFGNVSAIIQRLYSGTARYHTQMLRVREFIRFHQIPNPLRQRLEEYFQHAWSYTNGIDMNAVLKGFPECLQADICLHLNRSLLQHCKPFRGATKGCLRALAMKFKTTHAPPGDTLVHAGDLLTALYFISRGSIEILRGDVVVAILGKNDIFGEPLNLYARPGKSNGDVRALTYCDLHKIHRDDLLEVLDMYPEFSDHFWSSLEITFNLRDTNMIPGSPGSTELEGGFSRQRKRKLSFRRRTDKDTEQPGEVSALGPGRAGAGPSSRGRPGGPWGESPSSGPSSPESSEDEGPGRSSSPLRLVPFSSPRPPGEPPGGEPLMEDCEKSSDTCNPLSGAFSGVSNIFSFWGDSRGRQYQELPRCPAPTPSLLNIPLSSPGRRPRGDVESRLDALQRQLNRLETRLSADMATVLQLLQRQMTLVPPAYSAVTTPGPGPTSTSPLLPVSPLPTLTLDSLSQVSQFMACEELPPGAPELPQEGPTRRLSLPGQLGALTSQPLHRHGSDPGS

Compound | hERG current change (%, negative = inhibition) at 10uM [%]
COCCCN(C(C)=O)c1nc(-c2ccccc2)cs1 | -23.4
Cc1nc(=S)c2c([nH]1)-c1ccccc1CC21CCCCC1 | 10.8
COc1cccc(CN(C)CC(O)COc2cc(Cl)ccc2Cl)c1.O=C(O)C(=O)O (centres unmarked) | -42
COc1ccc(CN2CCN(C(C)C)C(CCO)C2)cc1Cn1cncn1 (centres unmarked) | 34.1
O=C(Nc1ccccc1)C(=O)Nc1ccc2c(c1)N(C(=O)C1CC1)CCC2 | -5.26
COC(=O)CCCC(=O)N1CCCC(CCC(=O)NCc2ccc(F)c(F)c2)C1 (centres unmarked) | 0.17
Cn1cccc1-c1nc2ccccc2n1Cc1ccccc1 | -29.1
C=CCN1C[C@@H](C)N(C(c2ccc(C(=O)N(CC)CC)cc2)c2cccc(OC)c2)C[C@@H]1C (some centres unmarked) | -65.3
COc1ccccc1N1CCN(C(=O)c2sc3nc(-c4ccc(F)cc4)cn3c2C)CC1 | -34
COc1ccc(C(=O)NC(=S)NCc2cccnc2)cc1Cl | -1.7
O=C(CSc1nnc(NC(=O)Cc2ccc(F)cc2)s1)NCc1ccco1 | 14.3
O=C(COC(=O)[C@@H]1CCCN1S(=O)(=O)c1ccc(Cl)cc1)NC1CCS(=O)(=O)C1 (some centres unmarked) | -14.7
Cc1nn(-c2ccccc2)c(C)c1/C=C/C(=O)OCC(=O)Nc1ccc(S(N)(=O)=O)cc1 | 13.1
CCOC(=O)N1CCN(S(=O)(=O)c2ccc(C)cc2)CC1 | 17.9
C/C(=C\c1ccccc1)CN1CCN(c2ccccc2F)CC1 | 5.01
CCNc1nc(CC)nc2c1oc1ccccc12.Cl | -11.5
CC(C)Cc1nnc(NC(=O)CCC(=O)N2CCN(c3ccccc3)CC2)s1 | 13.2
Nc1ccc2c(c1)-c1ccccc1S(=O)(=O)N2 | 11.1
CC(C)[C@H](NS(=O)(=O)c1ccc(Cl)cc1)C(=O)OCC(=O)c1c(N)n(C)c(=O)n(C)c1=O | -39.9
Cc1cccc(-n2c(C)nc3c(cnn3-c3ccc(F)cc3)c2=O)c1 | -12.6
O=C(NCc1ccccc1)/C(=C/c1ccccc1)NC(=O)c1ccco1 | -24.6
CC1(C)Cc2cccc(OCC(=O)N3CCN(c4ccc(F)cc4)CC3)c2O1 | -69.5

Compound | hERG current change (%, negative = inhibition) at 10uM [%]
Cc1cc(C)nc(/N=C(\N)Nc2ccc3c(c2)OCCO3)n1 | 6.67
Cc1ncc(CN2CCCC(C(=O)Nc3ccc(-n4ccnc4C)cc3)C2)cn1 (centres unmarked) | 12.8
Cc1ccc(-c2nn(-c3ccccc3)cc2C(=O)N2CCN(C3CCS(=O)(=O)C3)CC2)cc1 (centres unmarked) | -68.8
Cc1cccc2[nH]c(CN(C)C(=O)CC3C(=O)NCCN3CC(C)(C)C)nc12 (centres unmarked) | 3.23
O=C(CN1CCN(Cc2ccc(Cl)cc2)CC1)N/N=C/c1ccncc1 | -80.1
COC(=O)Cc1ccc(NC(=S)N2CCN(CCO)CC2)cc1 | 3.63
CCC(=O)N1CCc2cc(S(=O)(=O)CCC(=O)NCc3ccc4c(c3)OCO4)ccc21 | 0.659
CCOCCCNC(=O)c1cn(CC)c2ccc(S(=O)(=O)N(C)C3CCCCC3)cc2c1=O | -55.7
COc1ccc(/C=N/NC(=O)c2ccc(Cn3cc([N+](=O)[O-])cn3)o2)cc1O | 15.8
CCCCN(CCCNC(=O)Cn1nc(CC)n2c(cc3sc(C)cc32)c1=O)Cc1ccccc1 | -47.1
CCCNC(=O)c1ccc2nc(-c3ccccc3)c(-c3ccccc3)nc2c1 | 9.38
COc1ccc(CN2C(=O)COc3ccccc32)cc1 | 12
O=C(c1ccc2ncsc2c1)N1CCCCC1 | 17.9
O=C(NCc1ccccc1)/C(=C\c1ccccc1)NC(=O)c1ccco1 | -21.7
O=C(Nc1sc2c(c1C(=O)O)CCCC2)c1ccccc1Cl | 11.9
COc1cc2c(C(=O)Nc3ccc4c(c3)OCO4)cn(CC(C)C)c(=O)c2cc1OC | -2.44
COc1ccc(CNc2ncnc3cc(OC)c(OC)cc23)cc1 | -3.69
CCCNC(=O)C1CCN(c2ccc(S(=O)(=O)N3CCOCC3)cc2Cl)CC1 | 6.36
CC1CCc2c(sc3nc(C4CC4)nc(N4CCN(C(=O)c5ccco5)CC4)c23)C1 (centres unmarked) | -19.2
c1ccc(-c2noc(C3CCC3)n2)nc1 | 4.59
CCN(Cc1ccccc1)S(=O)(=O)c1ccc(C(=O)N(CCCN(C)C)c2nc3cc4c(cc3s2)OCCO4)cc1.Cl | -27.5
Brc1ccccc1OCCOc1cccc2cccnc12 | 14.1

Compound | hERG current change (%, negative = inhibition) at 10uM [%]
O=C(NC(Cc1ccccc1)C(=O)O)/C(=C/c1cccc([N+](=O)[O-])c1)NC(=O)c1ccco1 (centres unmarked) | -11.4
CCn1c(SCC(=O)Nc2nc(C)c(C)s2)nnc1-c1cccs1 | -73.4
Cc1cc(C)nc(N2CCCC(C(=O)NCc3cccc(C(F)(F)F)c3)C2)n1 (centres unmarked) | 16.7
CCN1CCN(CCCNC(=O)c2cc3sccc3n2CC)CC1 | -40.8
CCc1nn(CC(=O)NCCCN(CC)Cc2ccccc2)c(=O)c2cc3sccc3n12 | -50.2
Cc1ccc(-c2ccc(=O)n(CC(=O)NCCN3C(C)CCCC3C)n2)cc1 (centres unmarked) | 0.00388
CN(C(=O)COC(=O)c1ccccc1C(=O)N1CCN(c2ccccc2)CC1)c1ccccc1 | -17
NC(=O)c1ccccc1NC(=O)c1cc(S(=O)(=O)N2CCCCC2)ccc1N1CCOCC1 | -73.9
CN(C)CCNC(=O)c1nn(C)c2c1CCc1ccccc1-2 | -12.4
O=C(c1ccco1)N1CCN(Cc2cc(=O)oc3cc(O)ccc23)CC1 | -69.3
O=C(O)c1ccc[nH]c1=S | 10.3
Nc1c(C(=O)OC2CCCCC2)c2nc3ccccc3nc2n1CC1CCCO1 (centres unmarked) | -63.7
CN1CCN(Cc2cc(Cl)c3cccnc3c2OC(=O)c2cccs2)CC1 | -53.3
c1cnc2ccc(C(c3nnnn3C3CCCCC3)N3CCCCC3)cc2c1 (centres unmarked) | -15.6
CC(C)N1CCC(N2CCN(Cc3cc(F)ccc3-n3cccn3)CC2CCO)CC1 (centres unmarked) | -8.1
O=C1CC[C@H](OCc2ccccc2)CCN1[C@H](CSc1ccccc1)Cc1ccccc1 | -51
CS(=O)(=O)c1ccc(Cl)c(NC(=O)CSc2nc3ccccc3c(=O)n2CCCN2CCOCC2)c1 | -47.7
S=C(Nc1ccccc1)N1CCOCC1 | 11.5
O=C(COc1ccccc1Cl)NC(=O)NC1CCCCC1 | 5.11
C/C(=N/NC(=O)c1ccc(Br)o1)c1ccncc1 | 7.82
O=C(O)CCN1C(=O)CC(N2C(=O)/C(=C/c3ccc(Cl)cc3)SC2=S)C1=O (centres unmarked) | 18.8
Cc1ccc(-c2noc(CCC(=O)NCCCN3CCN(c4cccc(Cl)c4)CC3)n2)cc1 | 2.45

Compound | hERG current change (%, negative = inhibition) at 10uM [%]
CC(=O)C1=C(O)C(=O)OC1c1ccc(Cl)cc1 (centres unmarked) | 7.92
OCC1(CCc2ccccc2)CCN(Cc2cc(Cl)ccc2O)CC1 | -49.5
Cc1cccc(C)c1NC(=O)COC(=O)c1cc(=O)c2ccccc2o1 | 5.2
COc1cccc(C(=O)C2CCCN(Cc3cnn(C(C)C)c3)C2)c1 (centres unmarked) | -43.6
CC(C)Cn1c(N)c(C(=O)COC(=O)C2=COCCO2)c(=O)n(C)c1=O | 14.1
COc1ccc2cc(C(c3nnnn3C3CCCCC3)N3CCCCCC3)c3nnnn3c2c1 (centres unmarked) | 4.6
S=C(Nc1cccc(Cl)c1)NC1CC2CCCC(C1)N2C1CCCC1 (centres unmarked) | 19
Nc1nonc1C(=O)NCCNC(=O)c1ccccc1F | 4.12
COC(=O)c1cc(Br)c(=O)n(-c2ccc(F)cc2)c1 | -63.9
O=C(CCc1nnc2ccc(NCc3ccc(F)cc3)nn12)N1CCC2(CC1)OCCO2 | -0.229
COC(=O)C1=C(COc2ccccc2)NC(=O)NC1c1ccc(Br)cc1 (centres unmarked) | 0.599
O=C(Nc1ccc(CN2CCCCC2)cc1)c1cccc(Br)c1 | -86.7
O=C(NCCCc1ccccc1)c1ccc(-n2cncn2)c([N+](=O)[O-])c1 | -60.5
CC(C)(C)c1cc(CCC(=O)Nc2ccncc2)cc(C(C)(C)C)c1O | -16.6
CC(=O)Nc1ccc(Nc2cc(C)nc3ccccc23)cc1 | -7.21
N#Cc1cc([N+](=O)[O-])ccc1NCCc1ccccn1 | -18.4
CC(NC(=O)c1cc([N+](=O)[O-])cc([N+](=O)[O-])c1)c1ccc(-n2ccnc2)cc1 (centres unmarked) | -73.5
O=C(CN1CCN(S(=O)(=O)N2CCCCCC2)CC1)Nc1ccc(F)cc1 | -74.9
O=C(C1=C[C@H](C2CC2)C[C@H](OCCCCO)O1)N1CCOCC1 | 21.2
Cc1cc(C)n(CCNC(=O)c2cc(COc3ccc4ncccc4c3)on2)n1 | -3.15
